# Assay outcomes deposited in PubChem by The Scripps Research Institute Molecular Screening Center.
# TEAD-YAP inh – TEAD-YAP interaction inhibition, primary screen, TEAD-YAP interaction inhibitor project, luminescence, HEK-TIYL cells. TEAD-Gal4/YAP UAS-luciferase luminescence. inhibition, % at 9.12 µM. 640,000 tested, 1.4% active; in the data active = inhibition above about 32%;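 also: 0% = median of test compound wells and 100% = reference inhibitor wells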
# GPR151 ag – activators of human GPR151, primary screen, cell-based, PathHunter beta-arrestin, luminescence; PathHunter beta-arrestin GPR151 cells; G-protein coupled receptor 151 (Homo sapiens), Q8TDV0; activation, % at 11.2 µM; 650,000 tested, 1% active; AID 1508602, 2020; in the data active = activation above about 4.9%;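 also: 0% = median of compound wells and 100% = cells with positive control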
# MITF inh – MITF inhibitors, primary screen, biochemical, AlphaScreen, human; Microphthalmia-associated transcription factor (Homo sapiens), O75030; AlphaScreen MITF homodimerization, bead proximity signal; inhibition, % at 2.6 µM; 650,000 tested, 0.91% active; in the data active = inhibition above about 50%;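 also: 0% = vehicle wells with protein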
# Target sequence (O75030 whole entry, looked up): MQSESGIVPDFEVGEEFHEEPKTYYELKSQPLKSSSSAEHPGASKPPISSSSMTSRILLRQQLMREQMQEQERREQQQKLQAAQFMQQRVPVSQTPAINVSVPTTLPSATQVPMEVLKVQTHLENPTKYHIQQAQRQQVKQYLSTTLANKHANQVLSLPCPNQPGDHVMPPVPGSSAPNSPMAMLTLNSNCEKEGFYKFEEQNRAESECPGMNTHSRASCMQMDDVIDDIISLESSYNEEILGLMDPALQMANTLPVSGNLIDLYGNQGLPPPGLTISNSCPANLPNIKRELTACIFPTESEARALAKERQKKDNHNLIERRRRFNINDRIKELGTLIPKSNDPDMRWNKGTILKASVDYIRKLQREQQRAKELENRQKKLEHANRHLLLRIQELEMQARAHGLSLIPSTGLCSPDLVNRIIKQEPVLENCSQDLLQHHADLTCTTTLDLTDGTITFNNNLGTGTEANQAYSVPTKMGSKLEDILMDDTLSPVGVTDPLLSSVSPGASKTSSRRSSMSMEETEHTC
# FBW7 act – FBW7 E3 ligase activators, primary screen, biochemical, AlphaScreen, human. F-box/WD repeat-containing protein 7 (Homo sapiens), Q969H0. AlphaScreen FBW7–phospho-cyclin E peptide binding, activator screen. normalized activity (activation), % at 26.1 µM. 650,000 tested, 0.13% active. AID 1259310, 2017; in the data active = normalized activity above about 1.9%;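 also: purified mutant Fbw7 with reduced substrate affinity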
# MITF inh conf – MITF inhibitors, retest of hits, confirmation, biochemical, AlphaScreen, triplicate. shares compounds with MITF inh. AlphaScreen MITF homodimerization, biotin/His-MITF beads. inhibition, % at 2.6 µM. 4,700 tested, 16% active. AID 1259372, 2018;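 active = inhibition above a cutoff derived from the DMSO control wells, cut at about 28% in these data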;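 also: 0% = MITF dimer wells with DMSO only; inhibitors lower the bead chemiluminescence by keeping MITF from dimerizing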
# AlphaScreen DR – AlphaScreen optical interference compounds, dose response, counter-screen, biochemical, HTS | 480 tested, 6% active | IC50, µM | shares compounds with MITF inh | AlphaScreen optical interference counterscreen, cell-free; call rule not given here
# AS interf ctr – AlphaScreen optical interference compounds, counter-screen for MITF inhibitor project, biochemical, triplicate. 4,700 tested, 7.6% active. shares compounds with MITF inh. inhibition, % at 2.6 µM. LysRS AlphaScreen counterscreen, signal interference;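 active = inhibition above a cutoff derived from the DMSO control wells, cut at about 30% in these data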
# GPR151 confirm – GPR151 activators, triplicate retest, confirmation, cell-based, PathHunter beta-arrestin, luminescence; GPR151 PathHunter beta-arrestin cells, 90 min; % of EA-reagent control over plate median; 6,700 tested, under 10 active; shares compounds with GPR151 ag; activation, % at 11.2 µM;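 active = mean percent activation across replicates above the confirmation screen cutoff of 4.91%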
# GPR119 counter – GPR119 activators in beta-arrestin cells, counter-screen for GPR151 activator project, cell-based, PathHunter beta-arrestin, luminescence, triplicate. 6,700 tested, 0.3% active. shares compounds with GPR151 ag. activation, % at 11.2 µM. AID 1508611, 2020. 90 min; 0 = compound-well median, 100 = enzyme-acceptor control;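 active = mean percent activation in the counterscreen above 29.09%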;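 also: counterscreen on off-target GPR119 to flag nonselective hits from the GPR151 activator screen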
# * hit, by the source's call; . = no result shown; ! = not active in a repeat. Compounds with a hit are over-represented: about 3.5% of the library has one in this group of screens.
SMILES,TEAD-YAP inh,GPR151 ag,MITF inh,FBW7 act,MITF inh conf,AS interf ctr,GPR151 confirm,GPR119 counter,others
c1cnc2nc(SCc3cn4ccccc4n3)[nH]c2c1,0.5,6.8*,68.0*,-0.2,10.2,0.2,0.4,7.3,
COc1ccc(C(=O)Oc2ccc(NC(=O)Cc3nn(C)c(=O)c4ccccc34)cc2)cc1,-3.6,-0.2,-7.3,-0.1,.,.,.,.,
COC(=O)C1=C(C)N(C)C(=O)NC1c1ccc(Br)cc1 (centres undefined),11.1,5.2*,9.4,0.4,.,.,-0.3,-4.1,
O=C(CNC(=O)c1ccc(Cl)cc1)N/N=C/c1c(O)ccc2ccccc12,8.8,-0.7,8.9,0.6,.,.,.,.,
O=C1CC(c2cc3c(cc2[N+](=O)[O-])OCO3)c2ccc3ccccc3c2N1 (centres undefined),-0.6,11.8*,0.0,-0.3,.,.,0.5,-0.5,
CCOc1ccc(CN2CCCC(CNC(=O)c3cccs3)C2)cc1CO (centres undefined),2.7,1.2,2.9,-0.1,.,.,.,.,
Oc1cccc(/C=N/NC(=S)N/N=C/c2cccc(O)c2O)c1O,-1.4,0.0,36.9,-0.3,.,.,.,.,
Cc1cnc(Nc2nc3ccccc3n2C)nc1Nc1ccc(N2CCOCC2)cc1,-28.3,-1.5,18.3,-0.2,.,.,.,.,
COc1cc(OC)c(OC)cc1CN1CCC(N2CCCCC2)CC1,-7.2,6.1*,59.8*,-0.2,20.2,16.5,0.1,9.8,
COc1ccccc1CNC(=O)CCc1cn(C)c2ccccc12,-4.0,5.9*,-1.6,0.0,.,.,-0.4,0.4,
COc1cc([N+](=O)[O-])cc(/C=N/NC(=O)C2COc3ccccc3O2)c1O (centres undefined),2.5,-1.4,10.7,0.6,.,.,.,.,
CCCN(CC1CC1)C(=O)C1CCN(Cc2ccc(C)cc2)CC1,3.1,5.2*,53.4*,0.3,12.2,7.0,-0.5,-2.0,
COc1c[nH]c(C(=O)Nc2cccc(Cl)c2)cc1=O,-35.2,-10.3,0.4,-0.4,.,.,.,.,
COc1cc(CN2CCN(Cc3ccc(Br)cc3)CC2)cc(OC)c1,-4.6,6.1*,81.6*,0.2,10.7,5.7,-1.3,-9.5,
O=C(c1ccncc1)N1CCN(Cc2cccnc2)CC1,7.2,9.0*,67.6*,0.0,-17.9,-4.8,0.1,15.0,
Cc1cc(O)c2c(c1)Cc1cccc(O)c1C2=O,2.0,5.4*,115.8*,-0.3,115.4*,-25.4,0.6,-7.3,AlphaScreen DR=>6.48
CCOC(=O)c1c(NC(=O)COc2ccc3c(c2)OCO3)sc2c1CCCC2,3.5,5.4*,-13.2,-0.1,.,.,0.2,9.9,
CCc1ccc(CN2CCN(Cc3ccc4c(c3)c3ccccc3n4CC)CC2)cc1,-3.1,5.8*,69.7*,-0.1,8.0,3.4,0.4,6.2,
CCS(=O)(=O)N1CCN(Cc2ccc(OC)cc2)CC1,5.6,0.2,37.6,-0.1,.,.,.,.,
Nc1nc(Nc2ccccc2)cc(-c2cccs2)n1,-56.5,6.2*,6.8,-0.2,.,.,0.5,0.3,
COc1ccc(C(=O)CSc2n[nH]c(-c3ccncc3)n2)cc1,-22.2,1.5,-1.0,-0.1,.,.,.,.,
CC(=O)c1ccc(NC(=O)/C(Cl)=C/c2ccccc2)cc1,-1.4,-0.6,12.3,0.1,.,.,.,.,
C=CCC1(CC=C)CCCCN1C(=O)CC1C(=O)NCCN1Cc1ccoc1 (centres undefined),1.7,6.4*,79.7*,0.5,-0.1,-1.1,-0.1,-9.3,
CCCCNC(=S)Nc1ccc(C)c(S(=O)(=O)N(CC)CC)c1,-12.2,0.3,9.0,-0.1,.,.,.,.,
O=C(CN1CCC(N2CCCCC2)CC1)Nc1ccccc1O,2.3,5.7*,52.2*,0.2,7.6,2.9,-0.5,-2.2,
SMILES,TEAD-YAP inh,GPR151 ag,MITF inh,FBW7 act,MITF inh conf,AS interf ctr,GPR151 confirm,GPR119 counter,others
Brc1c(OCCCN2CCNCC2)ccc2ccccc12,-18.4,17.5*,55.7*,-0.4,6.2,-1.5,0.3,-5.2,
CC(C)OCCCNC(=O)CCc1nnc(-c2ccccc2)o1,-7.8,0.5,3.6,0.1,.,.,.,.,
CN(CCCNC(=O)Cn1c(=O)oc2ccccc21)Cc1ccccc1,13.5,0.6,2.4,0.0,.,.,.,.,
Cc1c(Cl)cccc1N(CC(=O)Nc1ccc(F)c(Cl)c1)S(C)(=O)=O,5.0,5.5*,-9.7,-0.2,.,.,1.6,-1.8,
Cc1ccccc1-n1nc2c(c1NC(=O)c1ccccc1I)CS(=O)(=O)C2,10.0,0.1,10.2,0.7,.,.,.,.,
N/C(=N\OC(=O)CCC1CCCC1)c1ccc(Cl)cc1,1.8,6.0*,17.1,0.1,.,.,1.1,7.2,
C=CCNCCOCCOc1ccc(OCC)cc1,14.6,6.0*,51.4*,1.6,48.9*,7.4,0.7,0.6,AlphaScreen DR=>6.48
Clc1cccc(CN2CCOCC2)c1Cl,2.2,9.9*,60.0*,0.4,-6.2,-8.0,-0.1,5.9,
N#Cc1nc(COc2ccccc2Cl)oc1NCCCn1ccnc1,-0.3,18.5*,96.2*,-0.1,-4.4,5.2,-0.4,-6.5,
CC(=O)Nc1ccc(C2C3=C(COC3=O)Nc3cc4c(cc32)OCO4)cc1 (centres undefined),-11.2,-0.8,10.8,-0.1,.,.,.,.,
CCn1c(N)c(C(=O)NCC2CCCO2)sc1=S (centres undefined),-4.7,5.6*,-18.1,0.1,.,.,0.8,7.2,
COc1ccc(CN2CCN(Cc3cc(OC)cc(OC)c3)CC2)cc1,-0.7,17.3*,77.1*,-0.1,-5.5,1.2,-0.6,-13.5,
O=C(Nc1cccnc1)c1cnn2cc(Br)cnc12,-12.1,3.1,-10.1,0.3,.,.,.,.,
COC(=O)c1ccccc1NC(=O)Nc1ccc(Br)cc1Cl,8.6,5.9*,-8.1,-0.1,.,.,0.4,8.6,
Cn1c(=O)n(C)c2cc(/C=N/NS(=O)(=O)c3ccccc3)ccc21,-4.6,-2.1,-12.5,-0.1,.,.,.,.,
